# RORg inh: qHTS for inhibitors of ROR gamma transcriptional activity. Nuclear receptor ROR-gamma (Mus musculus), P51450. Drosophila S2 Gal4-RORgamma UAS-luciferase reporter, 20 h. Potency, µM (titrated, usually from 53.6 µM), usual class: inhibitors. 5.4% of 310,000 active. AID 2551, 2010; note: nearly all actives have a fitted effect of over 60% in size
# Target sequence (P51450 whole entry, looked up, the tested form may be a part): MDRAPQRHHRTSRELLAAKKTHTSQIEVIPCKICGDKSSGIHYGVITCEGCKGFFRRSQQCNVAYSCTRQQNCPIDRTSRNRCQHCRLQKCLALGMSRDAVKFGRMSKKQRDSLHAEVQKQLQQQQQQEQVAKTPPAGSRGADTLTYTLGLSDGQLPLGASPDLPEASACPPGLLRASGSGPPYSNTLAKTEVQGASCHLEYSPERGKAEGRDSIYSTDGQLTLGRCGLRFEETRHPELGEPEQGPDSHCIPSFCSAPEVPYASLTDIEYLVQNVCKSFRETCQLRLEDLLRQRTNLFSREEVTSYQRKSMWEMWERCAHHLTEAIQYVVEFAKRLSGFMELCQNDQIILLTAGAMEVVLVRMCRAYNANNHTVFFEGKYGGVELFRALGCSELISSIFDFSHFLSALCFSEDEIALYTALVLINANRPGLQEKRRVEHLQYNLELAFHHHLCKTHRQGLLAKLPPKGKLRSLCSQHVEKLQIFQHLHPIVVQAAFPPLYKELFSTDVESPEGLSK
#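 In this cell-based reporter format, copper sulfate (700 uM final) drives Gal4–ROR gamma fusion expression from a metallothionein promoter in Drosophila Schneider cells; compounds preincubated 1 hr, reporter read after 20 hr at ambient temperature.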
# VP16 counter: VP16 counterscreen qHTS for inhibitors of ROR gamma transcriptional activity. AID 2546, 2010. Potency, µM (top dose mostly 53.6 µM), most hits filed as inhibitors. 3.5% of 310,000 active. Drosophila S2 Gal4-VP16 UAS-luciferase, luminescence, 20 h;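 note: Gal4-VP16 expression switched on by copper sulfate through the metallothionein promoter; nearly all actives have a fitted effect of over 50% in size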
# Luc counter: Counterscreen for Luciferase (Kinase-Glo TM) Inhibition; Luciferin 4-monooxygenase (Photuris pensylvanica), Q27757; Kinase-Glo luciferase, ATP luminescence, 8 min; Potency, µM (doses to about 38.3 µM), hits mostly inhibitors; 0.28% of 200,000 active; AID 1379, 2008; note: nearly all actives have a fitted effect of over 60% in size
#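 Compounds were added to a substrate mix at pH 7.2 (50 mM imidazole, 10 uM ATP, within the enzyme's linear range), followed by Kinase-Glo detection reagent; luminescence was measured after 8 minutes at ambient temperature.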
# Numbers stand for hits; . = inactive; ? = inconclusive; / = no result shown; [ ] = dose if it differs, or a comment. Shown are actives, neighbours in structure and some others; about 6.4% of the full set was active somewhere. Calls come from the whole dose curve; as a rule, active = well fitted curve in the direction sought with a large enough effect; inconclusive = small, poorly fitted or top-dose-only effect, or another doubt; inactive = no such curve, though single readings can be large; an effect the other way counts as inactive or inconclusive.
SMILES,RORg inh,VP16 counter,Luc counter
CCCCOc1ccc(-c2nc(/C=N/c3nccs3)c(O)o2)cc1,?,.,.
CC1CCCCN1CCCn1c(=S)[nH]c2ccccc2c1=O (stereo unspecified),.,.,.
CC1=NN(C(N)=S)C(=O)C1N=Nc1ccccc1C(=O)O (stereo unspecified),.[1.91 µM],.,/
COc1ccccc1C1NC(=O)NC(C)=C1C(=O)OC1CCCC(C)C1 (stereo unspecified),.,?,/
NNC(=O)c1ncoc1-c1ccc(Cl)cc1,.,.,/
C[C@@H](C(=O)O)c1ccc(N2Cc3ccccc3C2=O)cc1,1.1µM,2µM,?
Cc1cc(C)nc(SCc2ccc(C(=O)N/N=C/c3cccc(O)c3O)cc2)n1,1.41µM,1.58µM,.
O=C(NC(=S)NNC(=O)[C@H]1C[C@@H]1c1ccccc1)c1cccc(F)c1,11µM,?,/
CCCCNC(=O)NNC(=O)c1ccoc1C,.,.,.
O=C(NCCCCCCNC(=O)c1cncc(O)c1)c1cncc(O)c1,.,.,/
C=C(C)CN(CC)C(=O)CC1C(=O)NCCN1C (stereo unspecified),.,.,.
CCCc1cc(=O)c2ccc(OC/C(C)=N/O)cc2o1,.,.,/
c1csc(CNc2nc(-c3ccc4c(c3)OCO4)nc3ccccc23)c1,.,?,/
O=C(Cn1nnc(-c2ccccc2)n1)N/N=C/c1cc([N+](=O)[O-])ccc1O,.,.,.
CC1CC(C)(C)NC(=S)N1CCC(=O)NCc1ccc(F)cc1 (stereo unspecified),?,.,.
Cc1ccc(NC(=O)C2CC(=O)N(C(C)C)C2)cc1C (stereo unspecified),.,.,/
COc1ccc(C(=O)c2c(NC(C)=O)sc3c2CCN(C(=O)OC(C)(C)C)C3)cc1,.,.,/
CCNC(=S)NCc1ccco1,.,.,.
Cc1ccc2nc(-c3ccc(NC(=O)COC(=O)c4cncc(Br)c4)cc3)sc2c1,1.3µM,10µM,.
Cc1csc(NC(=O)CSc2nnc(-c3ccc(S(=O)(=O)N4CCCC4)cc3)o2)n1,13µM,.,.
COc1ccc(/C=C/C(=O)c2ccc(O)cc2O)cc1OC,2µM,?,.
COc1cc(Cl)cc(C2NC(=S)NC(c3ccccc3)=C2C(C)=O)c1OCC(=O)O (stereo unspecified),.,.,/
c1csc(C2CCCN2c2nc3nonc3nc2NC2CC2)n1 (stereo unspecified),5.01µM,10µM,.
Cc1cccc(NC(=S)NNC(=O)c2ccco2)c1,.,.,.
Cc1cc(=O)[nH]c2c1cnn2Cc1ccccc1,.,.,.
SMILES,RORg inh,VP16 counter,Luc counter
O=C(CC(Nc1ccccc1Cl)C(=O)O)c1ccccc1 (stereo unspecified),7.08µM,.[10 µM],.
CC(C)C[C@@H](C(=O)NCc1ccco1)N1C(=O)N2CCc3c([nH]c4ccccc34)[C@@]2(C)C1=O,?,.,/
CC(=O)Nc1ccc2nc(NC(=O)c3ccco3)sc2c1,?,.,/
O=C(c1cnccn1)N1CCC2(CCCN(c3ccc(-c4ccccc4)cc3)C2)CC1,.,.,.
COc1ccc(/C=C\C(=O)Oc2cccc(/C=N/NC(=O)Cc3ccc(OC)c(OC)c3)c2)cc1,.,13µM,.
CCc1cccc(CC)c1NC(=O)COn1nnc2ccc(C(F)(F)F)cc21,.,.,.
Cn1c(NC(=O)c2ccc(Br)o2)cc(=O)n(C)c1=O,12.6µM,.,.
CNC(=S)NNC(=O)c1cccn(Cc2ccc(Cl)cc2Cl)c1=O,.,.,.
COc1ccc(CCNC(=O)C2CCN(S(=O)(=O)c3ccc4nc5c(c(C(=O)O)c4c3)CCCC5)CC2)cc1OC,.,.,/
O=S(=O)(NCC1CCCO1)c1ccc(-c2ccc(S(=O)(=O)NCC3CCCO3)cc2)cc1 (stereo unspecified),4.5µM,5.6µM,.
Brc1ccc(CSc2nccn2-c2ccccc2)cc1,14µM,.,.
COc1ccc(NC(=S)N(CCCN2CCC(C)CC2)Cc2cccs2)cc1Cl,11µM,.[10 µM],.
CCCN(CCC)S(=O)(=O)c1ccc(C(=O)Nc2nnc(-c3cccc(OC)c3)o2)cc1,0.4µM,0.63µM,.
COc1cccc(NC(=O)Nc2cc(C(=O)O)ccc2N2CC3CC(C2)c2cccc(=O)n2C3)c1 (stereo unspecified),.,.,/
CC[C@H](C)[C@@H](NC(=O)O[C@@H]1Cc2cc(OC)ccc2O[C@H]1c1cccc(OC)c1)C(=O)OC,.,.,.
O=C(CCN1C(=O)c2ccccc2C1=O)Nc1cccc(O)c1,.,.,/
O=C(NC(=S)NCc1nc2ccccc2[nH]1)c1ccccc1F,.,.,.
COc1ncc2nc(-c3cccs3)c(=O)n(-c3ccccc3)c2n1,.,.,.
C=C(C)CN(CC)c1nc(N)c2c(N)nc3c(c2c1C#N)CC(=O)N3C12CC3CC(CC(C3)C1)C2,.,.,.
O=C(CCn1nc(-c2ccc(Cl)cc2)ccc1=O)N1CCN(c2ccccc2)CC1,.,.,/
O=C(CSc1nnc(COc2ccc(Br)cc2)o1)N1CCOCC1,.,.,.

# Screening data as filed in PubChem.
